Measured values from the supplement of paper PMC4954754.
± gives the uncertainty stated by the source.

What follows are compounds tested on HEK293T-Rex ERSE-FLuc (assay: ERSE-FLuc reporter activation, triplicate confirmation, relative to 500 nM thapsigargin (% of thapsigargin); higher = stronger ATF6/ERSE reporter activation). Details: 6.8 µM; 18 h; screen: confirmation.
Experimental: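 HEK293T-Rex cells stably expressing the ERSE-firefly luciferase (BiP promoter, ATF6-preferring) or XBP1-splicing Renilla luciferase (IRE1/XBP1s) reporter, 1536-well plates, compound at 6.8 µM for 18 hr at 37 °C; luminescence read […] and expressed as % activation = 100*(compound - median DMSO)/(median 500 nM thapsigargin - median DMSO). Primary screen was single-pass; confirmation screen in triplicate (mean ± SD).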

| Structure (SMILES) | ERSE-FLuc reporter activation |
| --- | --- |
| Oc1ccccc1/C=N\Nc1nc2ccccc2o1 | 26.6 ± 4.4 |
| Cc1cc2nc(/C(C#N)=C/c3ccco3)[nH]c2cc1C | 34.1 ± 8.6 |
| COc1cccc(-c2nc3ccc(N)cc3[nH]2)c1 | 32.8 ± 4.8 |
| CCN(CC)c1ccc(NC(=O)c2cccc(OC)c2)cc1 | 26.1 ± 1.1 |
| CN(c1ccccc1)S(=O)(=O)c1cccc(C(=O)NCCc2ccc(O)c(O)c2)c1 | 44.7 ± 3.8 |
| O=C(NCCCn1ccnc1)c1cc(-c2cccs2)on1 | 42.5 ± 6.9 |
| COc1cccc(C(=O)Nc2sc3c(c2C#N)CC(C)CC3)c1 (stereo not given) | 28 ± 5.5 |
| Cc1cc(C)nc(/N=C(\N)Nc2ccc(OCc3ccccc3)cc2)n1 | 53.1 ± 14 |
| CN(C)c1ccc(/C=C/C(=O)NC(=O)c2ccccc2OC(=O)c2ccccc2)cc1 | 26.9 ± 8.8 |
| O=C1c2cc(O)ccc2-c2ccc(O)cc21 | 25.6 ± 6 |
| CCCCNC(=O)c1cc(-c2ccc(F)cc2)on1 | 40.8 ± 5.3 |
| O=C(/C=C/c1ccco1)Nc1ccccn1 | 27.7 ± 4.8 |
| NC(=O)c1c(NC(=O)/C=C/c2ccccc2)sc2c1CCCCC2 | 28.9 ± 2.4 |
| COc1cc(/C=C/c2ccc(O)c(OC)c2)ccc1O | 35.9 ± 9.1 |
| O=C(CCc1ccccc1)Nc1ccc(Cl)cn1 | 27.8 ± 4.6 |
| Cc1ccc(/C=N/NC(=O)c2cccc(F)c2)cc1 | 27.1 ± 7.8 |
| OCCNc1nc(Nc2ccc(Br)cc2)nc2ccccc12 | 54.2 ± 16 |
| Cc1ccc(C)c(/C=N/Nc2nncc3ccccc23)c1 | 29.7 ± 1.9 |
| CCCNC(=O)c1cc(-c2ccc(F)cc2)on1 | 42 ± 5.5 |
| NC(=O)c1c(NC(=O)c2cccc3ccccc23)sc2c1CCC2 | 32 ± 1.6 |

| Structure (SMILES) | ERSE-FLuc reporter activation |
| --- | --- |
| O=C(Nc1ccc(Cl)cn1)c1ccc(Cl)cc1Cl | 27.1 ± 2.4 |
| CC(=O)N1CCc2c([nH]c3ccccc23)C12CCN(CCCOc1ccccc1)CC2 | 44.2 ± 8.7 |
| CC1(C)Cc2ccccc2/C(=C/C(=O)C(=O)N/N=C/c2ccc(O)c(O)c2)N1 | 30.1 ± 8.7 |
| COc1ccc(Nc2nccn3c(-c4ccsc4)cnc23)cn1 | 38.1 ± 6.9 |
| O=C(COC(=O)c1ccc(O)c(O)c1)Nc1nc(-c2ccccc2)cs1 | 39.3 ± 5.9 |
| COc1cccc(Nc2nc(-c3ccc(OC)c(F)c3)cs2)c1 | 25.2 ± 4.3 |
| O=C(CCCCCCC(=O)Nc1ccccc1)NO | 59.2 ± 17 |
| Nc1ccc2nc(-c3ccccn3)[nH]c2c1 | 26.8 ± 9.3 |
| CCOc1ccc(NC(=O)c2ccc3c(c2)OCO3)c([N+](=O)[O-])c1 | 30.1 ± 1.8 |
| N#Cc1c(NC(=O)c2ccc3c(c2)OCO3)sc2c1CCCC2 | 28.7 ± 6.8 |
| CCc1nc2sc(C(=O)c3ccccc3)c(N)c2cc1C | 26.2 ± 2.5 |
| Nc1nc(Nc2ccccc2)cc(-c2ccccc2)n1 | 33.8 ± 3.9 |
| O=C(N/N=C/c1cccc(Cl)c1Cl)c1ccccc1O | 25.3 ± 1.4 |
| Nc1ccc2nc(/C=C/c3ccccc3)[nH]c2c1 | 36.7 ± 5.2 |
| Cc1ccc(O)c(-c2cc(-c3ccc(F)cc3)n[nH]2)c1 | 25.5 ± 7.2 |
| CCCNc1ccnc(N2CCc3ccccc3C2)n1 | 25.7 ± 11 |
| Cc1cc(C)c(OCC(=O)N/N=C/c2ccc(O)c(O)c2)c(Br)c1 | 28.7 ± 6.2 |
| COc1ccccc1-c1nnc(Nc2nc3c(OC)cccc3s2)o1 | 51 ± 10 |
| Nc1ccc2nc(/C=C/c3ccco3)[nH]c2c1 | 40.9 ± 9.5 |
| CN(C)c1ccc(C(=NO)c2ccc(N(C)C)cc2)cc1 | 28 ± 6.5 |
